Data published in PubChem BioAssay.

Legend:
[1] = system: Human papillomavirus type 1a protein E7 (residues 44-93); experiment: small molecules binding HPV E7 44-93 – biochemical, small-molecule microarray, residues 44-93, 635 nm fluorescence, primary screen (AID 1108); conditions: fluorescence 635 nm, higher = more signal;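 also: E7 fragment applied at 1 µg/mL in TBST for 1 h at 4 C; score combines spot fluorescence with its signal to noise ratio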
[2] = hepatitis C replication reporter changes, two-sided – Huh7 cells, luciferase reporter, HCV replication inhibitor project, primary screen (AID 1109); conditions: Huh7 HCV replicon luciferase reporter, 48 h; higher = more signal;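 also: huh7 hepatoma cells harbouring a luciferase neomycin HCV replicon reporter; luciferase luminescence as measure of HCV replicon replication; test concentration not given here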
[3] = molecular target: Left-right determination factor 2 (Homo sapiens) (UniProt O00292); experiment: small molecules binding LEFTY2 protein – biochemical, small-molecule microarray, 635 nm fluorescence scan, primary screen (AID 1110); conditions: higher = more signal
Chain of Left-right determination factor 2 (Homo sapiens) (O00292 whole entry, looked up): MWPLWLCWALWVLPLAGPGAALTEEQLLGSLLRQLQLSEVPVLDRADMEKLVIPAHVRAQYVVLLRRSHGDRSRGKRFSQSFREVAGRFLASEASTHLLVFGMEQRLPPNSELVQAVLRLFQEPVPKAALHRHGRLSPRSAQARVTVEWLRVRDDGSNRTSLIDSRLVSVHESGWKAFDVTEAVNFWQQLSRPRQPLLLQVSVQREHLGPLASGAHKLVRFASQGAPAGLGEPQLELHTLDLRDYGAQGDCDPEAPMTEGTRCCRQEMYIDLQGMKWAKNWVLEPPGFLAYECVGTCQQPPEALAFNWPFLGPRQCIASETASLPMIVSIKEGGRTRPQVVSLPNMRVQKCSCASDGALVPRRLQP

[4] = molecular target: Calmodulin-1 (Homo sapiens) (UniProt P0DP23); experiment: small molecules binding calmodulin-1 with EGTA – biochemical, small-molecule microarray, Cy5-labelled CALM1, profiling panel (AID 1111); conditions: Cy5-CALM1 binding fluorescence, higher = more signal;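 also: labelled calmodulin applied in Tris saline Tween buffer holding calcium plus EGTA and DTT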
[5] = molecular target: Calmodulin-1 (Homo sapiens) (UniProt P0DP23); experiment: small molecules binding Ca-loaded calmodulin-1 – biochemical, small-molecule microarray, Cy5-labelled CALM1, plus calcium, artefact control for SMM control-protein annotation, profiling panel (AID 1112); conditions: Cy5-CALM1 binding fluorescence, higher = more signal;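 also: score merges spot fluorescence with signal to noise from triplicate slides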
[6] = probe aWnt5a binding to arrayed compounds – biochemical, biotinylated probe, 635/667 nm fluorescence, primary screen (AID 1113); conditions: small-molecule microarray, higher = more signal;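 also: score merges 667 nm fluorescence intensity with signal-to-noise per printed feature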
[7] = probe aShh binding to arrayed compounds – biochemical, biotinylated probe, 635/667 nm fluorescence, primary screen (AID 1114); conditions: small-molecule microarray, higher = more signal;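 also: probe is biotin-labelled aShh protein from a stem cell growth factor screen; measures binding of labelled protein to compounds printed on the slide; score merges feature fluorescence at 667 nm with signal-to-noise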
[8] = probe aNog binding to arrayed compounds – biochemical, biotinylated probe, 635/667 nm fluorescence, primary screen (AID 1115); conditions: small-molecule microarray, higher = more signal;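 also: probe is biotinylated aNog protein used at 0.15 µg/mL for 1 h at 4 C; z-score combines 667 nm fluorescence of each spot with its signal to noise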
[9] = molecular target: Torsin-1A-interacting protein 1 (Homo sapiens) (UniProt Q5JTV8); experiment: compound microarray binding of lysate hLAP1 – cell lysate, small-molecule microarray, COS7 lysate, 635/667 nm fluorescence, primary screen (AID 1116); conditions: 635 nm fluorescence, higher = more signal
Chain of Torsin-1A-interacting protein 1 (Homo sapiens) (Q5JTV8 whole entry, looked up): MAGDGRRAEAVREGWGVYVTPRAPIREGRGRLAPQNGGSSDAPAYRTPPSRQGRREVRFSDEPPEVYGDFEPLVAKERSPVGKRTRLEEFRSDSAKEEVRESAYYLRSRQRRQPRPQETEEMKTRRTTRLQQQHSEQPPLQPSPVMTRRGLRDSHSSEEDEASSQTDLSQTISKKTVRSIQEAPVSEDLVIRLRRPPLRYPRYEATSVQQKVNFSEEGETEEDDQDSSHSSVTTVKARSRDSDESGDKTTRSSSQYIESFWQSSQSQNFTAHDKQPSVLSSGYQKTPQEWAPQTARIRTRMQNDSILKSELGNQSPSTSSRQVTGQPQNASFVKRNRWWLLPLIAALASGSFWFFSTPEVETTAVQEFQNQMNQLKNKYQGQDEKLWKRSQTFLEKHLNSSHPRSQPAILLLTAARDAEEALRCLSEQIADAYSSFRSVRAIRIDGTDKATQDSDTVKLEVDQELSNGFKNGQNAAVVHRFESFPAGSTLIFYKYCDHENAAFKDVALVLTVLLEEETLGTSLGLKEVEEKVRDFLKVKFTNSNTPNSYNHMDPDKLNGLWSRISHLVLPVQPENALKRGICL

[10] = molecular target: Alpha-bungarotoxin (Bungarus multicinctus) (UniProt P60615); experiment: compounds binding labelled alpha-BTX control protein – biochemical, small-molecule microarray, Alexa647 label, 635/667 nm fluorescence, artefact control for SMM control protein annotation, profiling panel (AID 1117); conditions: alpha-BTX-A647 binding fluorescence, higher = more signal
Chain of Alpha-bungarotoxin (Bungarus multicinctus) (P60615 whole entry, looked up): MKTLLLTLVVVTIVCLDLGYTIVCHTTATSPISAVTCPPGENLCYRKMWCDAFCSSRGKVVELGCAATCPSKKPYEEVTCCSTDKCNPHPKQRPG

Which composite z-score [1] does the source give for `COC(=O)[C@H](C)NC(=O)CCC1CC(OC(=O)NCc2cccc3ccccc23)CC2(CCCC(COC(=O)NCC3CCCCC3)O2)O1` (stereo not given in full) here?
The composite z-score was 1.32.

What about the z-score [2] of the same molecule?
The z-score was -0.411.

What about the composite z-score [3] of the same molecule?
Its composite z-score is 0.776.

What about the composite z-score [4] of the same molecule?
The composite z-score was 0.708.

What about the composite z-score [5] of the same molecule?
Its composite z-score is -0.798.

And the composite z-score [6]?
The composite z-score was -0.174.

And the composite z-score [7]?
Its composite z-score is -0.0035.

And the composite z-score [8]?
Its composite z-score is -0.501.

And the composite z-score [9]?
The composite z-score was 0.587.

What about the composite z-score [10] of the same molecule?
Its composite z-score is 0.585.

With `COc1ccccc1CN1C(=O)c2ccccc2[C@@]2(Cc3ccccc3N(C(C)C)C2=O)[C@@H]1c1ccc(CO)cc1` as the molecule, how does the composite z-score [1] read?
Its composite z-score is -0.0853.

And the z-score [2]?
The z-score was -0.318.

What about the composite z-score [3] of the same molecule?
The composite z-score was -0.88.

And the composite z-score [4]?
Its composite z-score is -0.37.

What about the composite z-score [5] of the same molecule?
Its composite z-score is -0.772.

What about the composite z-score [6] of the same molecule?
Its composite z-score is -0.12.

What about the composite z-score [7] of the same molecule?
Its composite z-score is -0.0553.

What about the composite z-score [8] of the same molecule?
Its composite z-score is 0.005.

What about the composite z-score [9] of the same molecule?
The composite z-score was -0.509.

And the composite z-score [10]?
Its composite z-score is 1.12.

For `CC(=O)OC[C@H]1O[C@H](CCON=C[C@@H](C)[C@H](OCc2ccccc2)C(C)C)C=C[C@@H]1OC(C)=O`, which composite z-score [1] is on record?
Its composite z-score is 0.837.

What about the z-score [2] of the same molecule?
The z-score was -0.461.

And the composite z-score [3]?
The composite z-score was 0.646.

What about the composite z-score [4] of the same molecule?
Its composite z-score is -0.501.

What about the composite z-score [5] of the same molecule?
Its composite z-score is -0.911.

What about the composite z-score [6] of the same molecule?
Its composite z-score is 0.0181.

And the composite z-score [7]?
Its composite z-score is -0.214.

What about the composite z-score [8] of the same molecule?
Its composite z-score is -0.215.

And the composite z-score [9]?
Its composite z-score is 0.619.

And the composite z-score [10]?
The composite z-score was 0.13.

For `CC(C)C[C@@H]1NC(=O)[C@H]2C[C@@H](C(=O)O)[C@@H](c3ccc(O)cc3)N2C1=O`, which composite z-score [1] is on record?
The composite z-score was 0.635.

What about the z-score [2] of the same molecule?
The z-score was 3.51.

What about the composite z-score [3] of the same molecule?
Its composite z-score is 0.0945.

What about the composite z-score [4] of the same molecule?
The composite z-score was -0.187.

What about the composite z-score [5] of the same molecule?
Its composite z-score is 0.131.

And the composite z-score [6]?
The composite z-score was -0.0704.

And the composite z-score [7]?
The composite z-score was 0.0611.

What about the composite z-score [8] of the same molecule?
The composite z-score was -0.144.

What about the composite z-score [9] of the same molecule?
Its composite z-score is 0.588.

And the composite z-score [10]?
Its composite z-score is 2.19.

For `CC(C)C[C@@H]1NC(=O)[C@H]2C[C@@H](C(=O)NCCCCCCN(C)C)[C@@H](c3cccc(OCCO)c3)N2C1=O`, which composite z-score [1] is on record?
The composite z-score was 1.24.

And the z-score [2]?
The z-score was 0.35.

And the composite z-score [3]?
The composite z-score was 1.38.

What about the composite z-score [4] of the same molecule?
The composite z-score was -2.44.

What about the composite z-score [5] of the same molecule?
The composite z-score was -1.26.

What about the composite z-score [6] of the same molecule?
The composite z-score was -0.0792.

And the composite z-score [7]?
Its composite z-score is 0.108.

What about the composite z-score [8] of the same molecule?
The composite z-score was -0.216.

What about the composite z-score [9] of the same molecule?
Its composite z-score is 2.04.

What about the composite z-score [10] of the same molecule?
The composite z-score was 1.61.

What does the source list for `COCCOC(=O)N1C(=O)[C@@]2(c3cc(C#Cc4ccc(OC)cc4)ccc31)[C@H](C(=O)N1CCN(c3ncccn3)CC1)[C@H]1C(=O)O[C@H](c3ccccc3)[C@H](c3ccccc3)N1[C@@H]2c1ccc(OCCO)cc1`?
composite z-score [1]: 1.4; z-score [2]: -1.56; composite z-score [3]: 0.64; composite z-score [4]: 0.766; composite z-score [5]: 0.397; composite z-score [6]: 0.101; composite z-score [7]: -0.229; composite z-score [8]: 1.26; composite z-score [9]: -0.109; composite z-score [10]: 0.598

With `CC(C)[C@H](NC(=O)OC(C)(C)C)[C@@H](O)CC(=O)OC(C)(C)C` as the molecule, how does the composite z-score [1] read?
The composite z-score was -2.46.

What about the z-score [2] of the same molecule?
The z-score was -0.59.

And the composite z-score [3]?
The composite z-score was -0.428.

What about the composite z-score [4] of the same molecule?
The composite z-score was -0.32.

And the composite z-score [5]?
Its composite z-score is -0.275.

And the composite z-score [6]?
The composite z-score was -0.0977.

And the composite z-score [7]?
Its composite z-score is -0.147.

And the composite z-score [8]?
The composite z-score was -0.241.

And the composite z-score [9]?
The composite z-score was -0.68.

And the composite z-score [10]?
The composite z-score was -0.232.

What does the source list for `C[C@H](c1ccccc1)N1C(=O)[C@H]2[C@H]3[C@H](O)[C@H](O)CC(=O)[C@@H]3CC[C@H]2C1=O`?
composite z-score [1]: -0.81; z-score [2]: -1.22; composite z-score [3]: 0.417; composite z-score [4]: -0.229; composite z-score [5]: -0.465; composite z-score [6]: -0.0495; composite z-score [7]: -0.237; composite z-score [8]: 0.0638; composite z-score [9]: -0.0506; composite z-score [10]: 0.3

With `COc1ccc([Si](C)(C)[C@H]2[C@H](CCO)O[C@@]3(C(=O)N(Cc4cccc(NC(=O)[C@H](C)O)c4)c4ccccc43)[C@@H]2C)cc1` as the molecule, how does the composite z-score [1] read?
Its composite z-score is 1.39.

And the z-score [2]?
Its z-score is -5.13.

And the composite z-score [3]?
The composite z-score was 0.383.

What about the composite z-score [4] of the same molecule?
The composite z-score was 0.922.

What about the composite z-score [5] of the same molecule?
The composite z-score was -0.14.

And the composite z-score [6]?
Its composite z-score is -0.101.

And the composite z-score [7]?
The composite z-score was 0.0144.

And the composite z-score [8]?
Its composite z-score is -0.074.

And the composite z-score [9]?
The composite z-score was 0.798.

And the composite z-score [10]?
The composite z-score was 1.36.

Which composite z-score [1] does the source give for `COC(=O)[C@@]1(Cc2ccccc2)[C@H]2c3cc(C(=O)N4CCCC4)n(Cc4ccccn4)c3C[C@H]2CN1C(=O)c1ccccc1` here?
The composite z-score was 1.5.

And the z-score [2]?
Its z-score is -1.24.

And the composite z-score [3]?
The composite z-score was 0.0043.

What about the composite z-score [4] of the same molecule?
Its composite z-score is 1.45.

And the composite z-score [5]?
Its composite z-score is 0.053.

What about the composite z-score [6] of the same molecule?
Its composite z-score is 0.752.

And the composite z-score [7]?
The composite z-score was 0.894.

What about the composite z-score [8] of the same molecule?
Its composite z-score is 2.25.

What about the composite z-score [9] of the same molecule?
The composite z-score was 2.42.

What about the composite z-score [10] of the same molecule?
Its composite z-score is 0.914.

With `C#C[C@@H](CC)O[Si](C#Cc1ccc(Oc2ccccc2)cc1)(C(C)C)C(C)C` as the molecule, how does the composite z-score [1] read?
Its composite z-score is 1.1.

What about the z-score [2] of the same molecule?
Its z-score is -0.715.

What about the composite z-score [3] of the same molecule?
Its composite z-score is 0.341.

What about the composite z-score [4] of the same molecule?
Its composite z-score is -0.0885.

What about the composite z-score [5] of the same molecule?
Its composite z-score is -0.657.

And the composite z-score [6]?
The composite z-score was -0.0963.

And the composite z-score [7]?
The composite z-score was -0.0533.

And the composite z-score [8]?
Its composite z-score is -0.254.

What about the composite z-score [9] of the same molecule?
Its composite z-score is 0.368.

What about the composite z-score [10] of the same molecule?
The composite z-score was 0.0826.

Which results are given for `O=C1C2=CC[C@H]3C(=O)N(Cc4ccc5c(c4)OCO5)C(=O)[C@H]3[C@H]2[C@H](O)[C@@H]2O[C@H]12`?
composite z-score [1]: 0.631; z-score [2]: -0.43; composite z-score [3]: 0.341; composite z-score [4]: -0.306; composite z-score [5]: -0.502; composite z-score [6]: -0.0495; composite z-score [7]: -0.346; composite z-score [8]: -0.0381; composite z-score [9]: 0.442; composite z-score [10]: 0.251

Which composite z-score [1] does the source give for `COC(=O)[C@@]1(Cc2ccc(OC)cc2)[C@H]2c3cc(C(=O)N4CCCC4)n(Cc4cc(F)c(F)c(F)c4)c3C[C@H]2CN1C(=O)c1ccccc1` here?
The composite z-score was 1.37.

What about the z-score [2] of the same molecule?
The z-score was 0.323.

And the composite z-score [3]?
Its composite z-score is 0.342.

And the composite z-score [4]?
Its composite z-score is 2.69.

What about the composite z-score [5] of the same molecule?
Its composite z-score is 1.59.

And the composite z-score [6]?
The composite z-score was 1.11.

And the composite z-score [7]?
Its composite z-score is 2.22.

What about the composite z-score [8] of the same molecule?
Its composite z-score is 1.07.

What about the composite z-score [9] of the same molecule?
Its composite z-score is 1.52.

What about the composite z-score [10] of the same molecule?
Its composite z-score is 2.06.
